In PubChem BioAssay (NCATS):
Several values for one entry are separate records, joined by “and”; a condition that tells them apart may be missing. Equal values may be shown once. Unmarked numbers belong to inactive results. Records with an inconclusive call do not appear. Entries that show only a call come without a potency. Activity calls are given as the source filed them. Calls follow the shape of the dose curve; as a rule, active = well fitted curve in the direction sought with a large enough effect; inconclusive = small, poorly fitted or top-dose-only effect, or another doubt; inactive = no such curve, though single readings can be large; an effect the other way counts as inactive or inconclusive.

Columns and labels:
[1] = target: T1, Hexokinase-4 (Homo sapiens) + Glucokinase regulatory protein (Homo sapiens) (UniProt P35557+Q14397); assay: qHTS assay for inhibitors of recombinant human GCK-GKRP interaction: Diaphorase-coupled assay (AID 743205)
In short: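 Inhibitors of the GCK–GKRP complex relieve GKRP suppression of GCK, detected through a G6PDH–diaphorase cascade reducing resazurin. Human GST-GCK and FLAG-GKRP are used at 10 nM with 5 mM glucose and 0.4 mM ATP.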

[2] = target: T1, Hexokinase-4 (Homo sapiens) + Glucokinase regulatory protein (Homo sapiens); assay: qHTS assay for inhibitors of recombinant human GCK-GKRP interaction: ADP-Glo assay (AID 743206)
In short: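 GST-GCK and FLAG-GKRP (15 nM each in the dispensed mix, with 2 uM S6P) react with 0.4 mM ATP and 5 mM glucose (final) in Hepes pH 7.6 for 60 min at room temperature. ADP is measured by ADP-Glo luminescence.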

[3] = target: T1, Hexokinase-4 (Homo sapiens) + Glucokinase regulatory protein (Homo sapiens); assay: qHTS assay for inhibitors of recombinant human GCK-GKRP interaction: HTRF assay (AID 743207)
In short: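 Steps: dispense GCK–GKRP complex (5 nM each, GST- and FLAG-tagged) with 2 uM S6P; pin in compounds; add XL665/Eu-cryptate-labelled antibodies; incubate 60 min at room temperature; read time-resolved FRET at 665 and 615 nm.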

[4] = qHTS Assay for Identifying Gametocytocidal Compounds (AID 743244); also: potency is read from the fitted curve at half-maximal effect;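 as to max response: actives lower the fluorescent signal which means gametocytes are killed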; conditions: P. falciparum 3D7 stage III-V gametocytes, alamarBlue, 72 h; max response: active compounds read low
In short: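 Late gametocytes (III–V), P. falciparum 3D7; 72 h drug, then 24 h alamarBlue; resazurin reduction read by fluorescence.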

[5] = qHTS assay for cell viability of HEK293 cells (AID 743288); conditions: ATP luminescence (CellTiter-Glo), 18 h, active compounds read low; also: nearly all actives have a fitted effect of over 50% in size
In short: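 The Tox21 protocol used parental HEK293 cells treated for 18 h at 37 C with compounds delivered by pintool; ATP-coupled luminescence after 30 min at room temperature gave viability.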

[6] = qHTS assay for cell viability of the p53RE-bla HCT-116 cell line (AID 743292); also: nearly all actives have a fitted effect of over 55% in size
In short: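 In this qHTS counter-screen, metabolically competent p53RE-bla HCT-116 cells were counted via their ATP content. Compounds were applied for 16 h at 37 C and luciferase-coupled luminescence was measured.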

T1 sequence (P35557 whole entry, looked up): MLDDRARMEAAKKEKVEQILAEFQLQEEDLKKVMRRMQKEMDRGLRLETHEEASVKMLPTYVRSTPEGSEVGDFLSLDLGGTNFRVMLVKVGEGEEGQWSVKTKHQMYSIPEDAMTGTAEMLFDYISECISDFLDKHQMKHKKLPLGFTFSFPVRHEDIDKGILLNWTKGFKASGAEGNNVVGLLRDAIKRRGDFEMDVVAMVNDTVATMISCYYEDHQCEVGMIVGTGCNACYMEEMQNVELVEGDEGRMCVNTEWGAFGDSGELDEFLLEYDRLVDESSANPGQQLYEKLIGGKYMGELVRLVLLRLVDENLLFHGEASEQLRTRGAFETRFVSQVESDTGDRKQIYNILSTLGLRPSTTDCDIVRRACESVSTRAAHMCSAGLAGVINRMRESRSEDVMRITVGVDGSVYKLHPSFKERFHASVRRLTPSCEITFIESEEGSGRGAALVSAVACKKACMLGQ
T1 sequence (Q14397 whole entry, looked up): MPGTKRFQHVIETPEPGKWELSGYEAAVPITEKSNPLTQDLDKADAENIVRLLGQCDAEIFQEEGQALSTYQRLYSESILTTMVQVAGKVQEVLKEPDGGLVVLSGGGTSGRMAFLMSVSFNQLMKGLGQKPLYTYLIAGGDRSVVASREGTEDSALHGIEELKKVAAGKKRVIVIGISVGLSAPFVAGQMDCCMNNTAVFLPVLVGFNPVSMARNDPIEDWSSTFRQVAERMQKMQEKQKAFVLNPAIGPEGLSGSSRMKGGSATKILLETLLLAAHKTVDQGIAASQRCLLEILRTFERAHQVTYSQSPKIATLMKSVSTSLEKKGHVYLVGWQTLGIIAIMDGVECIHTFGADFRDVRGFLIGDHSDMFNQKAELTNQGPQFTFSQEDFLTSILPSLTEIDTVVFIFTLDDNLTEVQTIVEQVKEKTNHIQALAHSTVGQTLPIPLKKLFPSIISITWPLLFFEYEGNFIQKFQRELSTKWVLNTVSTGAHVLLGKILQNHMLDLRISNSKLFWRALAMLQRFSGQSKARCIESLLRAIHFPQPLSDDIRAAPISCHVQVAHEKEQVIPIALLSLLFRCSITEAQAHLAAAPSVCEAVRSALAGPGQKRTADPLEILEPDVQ

COc1cc(NS(C)(=O)=O)ccc1Nc1c2ccccc2nc2ccccc12
outcome [1]: inactive
outcome [2]: inactive
outcome [3]: inactive
Potency [4]: 6.31 µM (active)

NC[C@H]1O[C@H](O[C@H]2[C@H](O[C@@H]3O[C@H](CO)[C@@H](O)[C@H]3O)C(O)[C@H](N)C[C@@H]2N)[C@H](N)[C@@H](O)[C@@H]1O (stereo not given in full)
max response [4]: 0.613%

COc1cc2c(cc1OC)C(=O)C(CC1CCN(Cc3ccccc3)CC1)C2 (stereo not given)
max response [4]: 3.63%

CC[C@H](C)C(=O)O[C@H]1CCC=C2C=C[C@H](C)[C@H](CC[C@@H]3C[C@@H](O)CC(=O)O3)[C@H]21
outcome [1]: inactive
outcome [2]: inactive
outcome [3]: inactive
max response [4]: 15.8% and 37.7%

CNCCC=C1c2ccccc2CCc2ccccc21
outcome [1]: inactive
outcome [2]: inactive
outcome [3]: inactive

CN1C2CCC1CC(OC(=O)c1c[nH]c3ccccc13)C2 (stereo not given)
outcome [1]: inactive
outcome [2]: inactive
outcome [3]: inactive
max response [4]: 9.76%

O=C1CCC(c2ccc(-n3ccnc3)cc2)=NN1
outcome [1]: inactive
outcome [2]: inactive
outcome [3]: inactive
max response [4]: -0.884% and -6.59%

O=C(O)c1cc2cc(Cc3cccnc3)ccc2o1
outcome [1]: inactive
outcome [2]: inactive
outcome [3]: inactive
max response [4]: 2.09% and 51.2%

C1CCc2nnnn2CC1
outcome [1]: inactive
outcome [2]: inactive
outcome [3]: inactive
max response [4]: -4.71%

CCCn1c(=O)[nH]c(=O)c2[nH]cnc21
outcome [1]: inactive
outcome [2]: inactive
outcome [3]: inactive
max response [4]: 20.2% and 5.21%

C[C@]12CC[C@@H]3c4ccc(O)cc4CC[C@H]3[C@@H]1CC[C@@H]2O
outcome [1]: inactive
outcome [2]: inactive
outcome [3]: inactive
max response [4]: 23.5% and 41.3%
max response [5]: -9.32%
outcome [6]: inactive

N[C@H](CO)C(=O)O
outcome [1]: inactive
outcome [2]: inactive
outcome [3]: inactive
max response [4]: 0.963% and 16.2%

CC(=O)N/N=C/c1ccc([N+](=O)[O-])o1
Potency [4]: 31.6 µM (active)

Cc1cccn2c(=O)c(-c3nnn[nH]3)cnc12
max response [4]: -1.77%
